Screening results (PubChem)
This is a sample that favours compounds with a hit; in the whole collection about 0.5% have one here.
E coli growth-1 = E. coli V3065 growth inhibition, primary screen, counter-screen for AddAB inhibitor project, absorbance, OD600. actives 0.27% (n = 330,000). AID 449728, 2010. inhibition, % at 11.9 µM. 18 h;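 active = inhibition above the campaign's mean inhibition across all tested compounds plus 3 SD, cut at about 9.9% in these data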;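 also: uninfected addAB+ strain grown without phage in ampicillin broth; 0% = DMSO wells and 100% = ciprofloxacin 0.95 µg/ml wells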
E coli growth-2 = E. coli growth inhibition, primary screen, OD600; Escherichia coli growth, 23 h; hits give low values; OD600 absorbance (concentration not given with the values); actives 0.21% (n = 330,000); AID 1053175, 2014;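 active = OD600 absorbance below the run mean of sample wells minus 3.6 SD, in any replicate, cut at about 0.56 in these data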
Tat export inh = E. coli Tat export inhibitors, primary screen, MC4100, TorA-mCherry reporter, fluorescence, single point. inhibition, % at 10 µM. actives 0.036% (n = 340,000);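 active = mean replicate inhibition at least 50% and at least half of replicates individually reaching 50%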;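 also: exported cargo escapes ClpAP degradation while cytoplasmic cargo is degraded and loses fluorescence; 0% = median of neutral control wells and 100% = median of NaSCN control wells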
AddAB inh = growth inhibition of E. coli expressing H. pylori AddAB, primary screen, AddAB inhibitor project, absorbance | inhibition, % at 11.9 µM | actives 0.29% (n = 330,000); in the data active = inhibition above about 12%;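 also: 0% = vehicle wells of infected cells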
phage Ecoli inh = growth loss of phage-infected E. coli, primary screen, RecBCD inhibitor project, absorbance, with phage, HTS | inhibition, % at 11.9 µM | actives 0.26% (n = 360,000) | AID 651602, 2012; in the data active = inhibition above about 11%
AddAB conf = growth loss of phage-infected E. coli expressing H. pylori AddAB, confirmation, AddAB inhibitor project, absorbance, E. coli V3065, T4 phage, triplicate | shares compounds with AddAB inh | OD; T4 phage with gene 2 nonsense mutations | inhibition, % at 11.9 µM | actives 64% (n = 880);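 active = mean inhibition above a set limit taken from the earlier primary screen, cut at about 13% in these data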;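 also: higher means less bacterial growth since AddAB block lets phage replicate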
RecBCD counter = growth loss of RecBCD+ E. coli with mutant T4 phage, counter-screen for AddAB inhibitor project, absorbance, V66 E. coli; actives 73% (n = 880); shares compounds with AddAB inh; AID 488955, 2010; OD growth; inhibition, % at 11.9 µM;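 active = mean inhibition above the mean of solvent-only control wells plus 3 SD, cut at about 4% in these data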;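 also: optical density read after an 18 h incubation at 37 °C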
bact viab count = bacterial viability inhibition counter-screen, confirmation, counter-screen for AddAB inhibitor project, absorbance. shares compounds with AddAB inh. absorbance (AddAB counterscreen). inhibition, % at 11.9 µM. actives 35% (n = 880). AID 488956, 2010; in the data active = inhibition above about 25%
Starred values were filed as active, the others as inactive; . = no result shown.

SMILES | E coli growth-1 | E coli growth-2 | Tat export inh | AddAB inh | phage Ecoli inh | AddAB conf | RecBCD counter | bact viab count
O=C(NC(=S)NNC(=O)c1ccccc1O)c1cccs1 | 6 | 0.54 | 3 | 13* | 9 | 22* | 20* | 13
CCn1cc(C(=O)O)c(=O)c2cc(F)c(N3CCN(S(=O)(=O)c4ccc(NC(=O)OC)cc4)CC3)cc21 | 18* | 0.061* | 7 | 37* | 4 | 101* | 29* | 100*
O=C1c2cccc3c([N+](=O)[O-])ccc(c23)C(=O)N1O | 50* | . | 81* | 35* | 44* | 86* | 74* | 81*
CCCCC(CC)CN=C(N)NC(N)=NCCCCCCN=C(N)NC(N)=NCC(CC)CCCC (stereo not given) | 101* | . | 76* | 98* | . | 104* | 73* | 98*
Cc1cc(C=C(C#N)C(=O)Nc2ccccc2)c(C)n1-c1cccnc1 | . | 0.72 | . | . | . | . | . | .
Cc1nn(C)cc1C=NNC(=O)C(C)(C)Oc1ccc(Cl)cc1 | . | 0.67 | . | . | . | . | . | .
Nc1nnn(CC(=O)NN=Cc2ccccc2Cl)n1 | . | 0.63 | . | . | . | . | . | .
CC(=NNC(=O)COc1cc(C)cc(C)c1)c1cccc(NC(=O)C2CCC2)c1 | . | 0.68 | . | . | . | . | . | .
Cc1ccc(NC(=O)CSc2n[nH]c(C)c2[N+](=O)[O-])cc1 | 7 | 0.68 | -3 | 14* | 9 | 2 | 4.7* | 2
CCCCC(=O)O[C@H]1CC[C@H]2[C@@H]3CCc4cc(O)ccc4[C@H]3CC[C@]12C | -1 | . | 3 | 97* | 4 | 3 | 0 | -1
COc1ccc(N(N=C2Sc3ccccc3C2=O)C(C)=O)cc1 | . | 0.69 | . | . | . | . | . | .
CC=CC(=O)Nc1cccc(C2=NOC3(C2)CC(C(N)=O)N(C(=O)CCCCC)C3)c1 (stereo not given) | . | 0.58 | . | . | . | . | . | .
O=[N+]([O-])c1cccc(/C=C/c2nc[nH]c2[N+](=O)[O-])c1 | 11* | 0.69 | 5 | 10 | 1 | . | . | .
CCOC(=O)C1=CCC(c2ccccc2Cl)N(S(=O)(=O)c2ccc(C)cc2)C1C(=O)OCC (stereo not given) | . | 0.67 | . | . | . | . | . | .
Cc1noc(NS(=O)(=O)c2ccc(NC(=O)C(F)(F)F)cc2)c1C | 9 | 0.7 | -12 | 15* | 3 | -1 | 3 | 2
COc1cc(C=NNC(=O)Cc2ccccc2)cc(OC)c1OC | . | 0.67 | . | . | . | . | . | .
Cc1nn(CC(=O)NN=Cc2cccs2)c(C)c1[N+](=O)[O-] | . | 0.68 | . | . | . | . | . | .
C/C(=C\C(=O)OCCCCCCCCC(=O)O)C[C@@H]1OC[C@H](C[C@@H]2O[C@H]2[C@@H](C)[C@H](C)O)[C@@H](O)[C@H]1O | 6 | . | 128* | 18* | 10 | 7 | 18* | 2
COc1ccc(C(=O)NN=Cc2ccoc2)cc1 | . | 0.67 | . | . | . | . | . | .
Cc1ccc2occ(C=NNC(=O)c3ccccc3O)c(=O)c2c1 | . | 0.7 | . | . | . | . | . | .
O=C(CSc1nnc(-c2cccnc2)o1)Nc1ccc(F)cc1 | . | . | . | . | 4 | . | . | .
CCn1cc(C(=O)NCc2ccncc2)c(=O)c2cc(F)c(N3CCN(C(=O)c4ccco4)CC3)cc21 | 92* | 0.071* | . | 98* | 3 | 99* | 8.0* | 88*
Cc1cc(/C=N/NC(=O)c2ccccc2F)c(C)n1-c1ccccc1 | -1 | . | 1 | 131* | 4 | 1 | 2 | 0
O=C(N/N=C/c1ccccc1)c1ccc2c(c1)OCO2 | 1 | . | 5 | 5 | 2 | . | . | .
CCNc1c([N+](=O)[O-])c(=O)oc2ccccc12 | 8 | 0.61 | 4 | 13* | 5 | 29* | 2 | 3
Cc1cc(C(F)(F)F)n2ncc(C(=O)O)c2n1 | 6 | 0.76 | -4 | 17* | 4 | -2 | 1 | 0
